The target in the first test is KRTAP5-8. Briefly: pooled miR-30 sensor sort-seq; sequence = guide strand. To be noted: shRNA.
The sequence ACAGGAGCCACAGTCCCCCTTG had a sensor-assay potency score (higher = more potent) of -0.958.

With ATGGGCACACAGCAGCTAGAGC, the sensor-assay potency score (higher = more potent) was -1.84.

Sequence CTGCAGGGCTTACAACAGCTGG showed a sensor-assay potency score (higher = more potent) of -2.04.

Another test addresses KRTAP5-9. The test is described as above. To be noted: shRNA.
In the case of TAGGGCTTGCAGCAGCTGCACT, the sensor-assay potency score (higher = more potent) is -1.29.

TTGCCACAGCTAGAGCAGGAAC yielded a sensor-assay potency score (higher = more potent) of -1.67.

AGCTAGAGCAGGAACAGGCTGG showed a sensor-assay potency score (higher = more potent) of -1.04.

In turn, TAGAGCAGGAACAGGCTGGAAC came in with a sensor-assay potency score (higher = more potent) of -1.08.

In the case of TGAAGAGCAACAGCAGGGCTTG, the sensor-assay potency score (higher = more potent) is -0.909.

As for TGGAACACAGCAGCACACGGGC, the sensor-assay potency score (higher = more potent) is -1.32.

In turn, CACACAGGGACACAGCATCTGG showed a sensor-assay potency score (higher = more potent) of -1.57.

For TTGCAGCAGTAGACGGGTGCAC, the sensor-assay potency score (higher = more potent) was -0.372.

In the case of TAGACGGGTGCACAGCAGCTGG, the sensor-assay potency score (higher = more potent) was -1.34.

With TCACAGCCTCCACAGCTGGAGC, the sensor-assay potency score (higher = more potent) was -1.62.

Consider AGTCACAGCCTCCACAGCTGGA, for which the sensor-assay potency score (higher = more potent) is -1.85.

For TGAGGATGAGCAGCAGGGCTTG, the sensor-assay potency score (higher = more potent) is -1.74.

The next test deals with KRTAP6-3. The test is described as above. The settings on record: shRNA.
Consider TTGTAGTTTCTGTAGTAGCTGC, for which the sensor-assay potency score (higher = more potent) is -0.198.

For the sequence TAGTAGCTGCCACACATGGTGT, the sensor-assay potency score (higher = more potent) is -1.17.

As to TAGTTTCTGTAGTAGCTGCCAC, the sensor-assay potency score (higher = more potent) is -0.443.

In turn, ATTGTAGTTTCTGTAGTAGCTG had a sensor-assay potency score (higher = more potent) of -0.231.

For TGTAGTTTCTGTAGTAGCTGCC, the sensor-assay potency score (higher = more potent) worked out at 0.749.

Sequence ATAGCCATGGCCACCATTGTAG displayed a sensor-assay potency score (higher = more potent) of -1.31.

The sequence TCTGTAGTAGCTGCCACACATG gave a sensor-assay potency score (higher = more potent) of -1.43.

As for TTCTGTAGTAGCTGCCACACAT, the sensor-assay potency score (higher = more potent) was -0.0154.

ACAGCCATAGCCACAGTCCAGG returned a sensor-assay potency score (higher = more potent) of -1.73.

Sequence TAGCCACAGCCACAGAAGGAGC returned a sensor-assay potency score (higher = more potent) of -1.94.

With TTTCTGTAGTAGCTGCCACACA, the sensor-assay potency score (higher = more potent) was -1.22.

Consider TCTGTAGCCACAGCCACAGAAG, for which the sensor-assay potency score (higher = more potent) is -1.55.

The target in another test is KRTAP8-1. The test is described as above. The settings on record: shRNA.
In turn, TTGTAGCCATAGCCGAAGCCAT registered a sensor-assay potency score (higher = more potent) of -1.41.

ATCCTGGGAAGACAGCCCCGGG displayed a sensor-assay potency score (higher = more potent) of -1.89.

Regarding TTGGAAAGCAGTGTCTCTGAGG, the sensor-assay potency score (higher = more potent) is -0.482.

On to ACAGCCAACGCTATATCCCAGC, for which the sensor-assay potency score (higher = more potent) is -1.47.

Regarding AGCCGTTGTAGCCATAGCCGAA, the sensor-assay potency score (higher = more potent) is -1.46.

TGCTGCCATAGCCACAGCCAAC: the sensor-assay potency score (higher = more potent) was -2.12.

In turn, TGCCCCAGTAGCATCCTGGGAA gave a sensor-assay potency score (higher = more potent) of -0.828.

As for TAGGTGCTGCCATAGCCACAGC, the sensor-assay potency score (higher = more potent) is -1.53.

Take TATATCCCAGCGGGTAGCCATA: the sensor-assay potency score (higher = more potent) is -1.94.

In turn, TGTAGCCATAGCCGAAGCCATA had a sensor-assay potency score (higher = more potent) of -1.87.

With TAGCCGAAAGCCCCACAGCCGT, the sensor-assay potency score (higher = more potent) was -1.72.

TAGCATCCTGGGAAGACAGCCC registered a sensor-assay potency score (higher = more potent) of -0.588.

The values above are taken from the OligoGym collection.
Also: reference of the scale not given here.
